Screening data as filed in PubChem.
Her2 expr inh: inhibitors of Her2 protein expression, primary screen, SKBR-3 cells, AlphaScreen, 66K library; Receptor tyrosine-protein kinase erbB-2 (Homo sapiens), P04626; SKBR-3 HER2 protein level, 18-24 h; hits give low values; HER2 level % of control, % at 10 µM; actives 0.69% (n = 65,000); AID 645, 2007;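 active means HER2 level under 5% of the carrier-only control; inconclusive means no clear call, values can overlap the other calls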;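 further: 100% = DMSO carrier and 0% = 500 nM PU-H71 HSP90 inhibitor; lower value means stronger loss of Her2 protein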
TNAP act DEA: human TNAP enzyme activators, primary screen, biochemical, luminescent, intermediate phosphate acceptor level; Alkaline phosphatase, tissue-nonspecific isozyme (Homo sapiens), P05186; activation factor at 20 µM; purified TNAP, CDP-star luminescence, 100 mM DEA, 30 min; hits give high values; scale: 0 levamisole-inhibited, 1 vehicle-only enzyme; 64,000 tested, under 10 active;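 active means activation factor of at least 2 at 20 µM, relative to controls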
BAP1 block: inhibitors of BAP1 deubiquitinase, primary screen, biochemical, Ub-AMC fluorescence, kinetic; Ubiquitin carboxyl-terminal hydrolase BAP1 (Homo sapiens), Q92560; recombinant BAP1, Ub-AMC hydrolysis fluorescence kinetic; hits give low values; calls only at 20 µM; actives 0.48% (n = 72,000);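 active means activity remaining at or below 50% of control, provided the compound also passes the data quality filters; inactive means the rest, including low values that fail the filters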;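 further: 100% = DMSO wells rate and 0% = substrate alone blank rate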
SK-BR-3 tox 24h: SK-BR-3 proliferation inhibitors, primary screen, cell-based, human, 24 h | SK-BR-3 viability, CellTiter-Glo ATP luminescence; hits give low values | viability, % at 10 µM | actives 0.47% (n = 41,000);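 active means viability at or below the median of all test compounds minus 3 SD, in both replicates if run twice, cut at about 45% in these data; inconclusive means duplicate replicates that disagree with each other; inactive means viability above that cutoff in every replicate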;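 further: 100% = median untreated cell wells and 0% = median positive control drug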
Ec RNAP inh: E. coli RNAP inhibitors, biochemical; DNA-directed RNA polymerase subunit beta (Escherichia coli (strain K12)), P0A8V2; E. coli RNA polymerase, fluorescence transcription assay; inhibition, %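 (tested at 10 µM)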; actives 0.2% (n = 62,000); AID 559, 2006; in the data active means inhibition above about 20%;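 further: 0% = enzyme without compound and 100% = no enzyme blank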
BAP1 inh conf: BAP1 deubiquitinase inhibitors, hit retest, confirmation, orthogonal assay, biochemical, Ub-ethyl ester substrate, HPLC readout | AID 753, 2007 | actives 8% (n = 310) | shares compounds with BAP1 block | % of control activity, % at 20 µM | purified BAP1, Ub-ethyl ester hydrolysis; hits give low values;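 active means percent of control activity at or below 60%; inconclusive means HPLC trace unusable from injection failure or solvent front hiding peaks; inactive means the rest, plus ubiquitin peak ratio over a set limit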
Starred values were filed as active, the others as inactive; i = inactive; ? = inconclusive; . = no result given; + = active, no number. Rows were chosen to be rich in hits. Some 1.4% of all compounds tested hit in one or more screens of this group.

SMILES	Her2 expr inh	TNAP act DEA	BAP1 block	SK-BR-3 tox 24h	Ec RNAP inh	BAP1 inh conf
CCn1c(SCC(=O)c2cc(OC)ccc2OC)nc2c1c(=O)n(C)c(=O)n2C	108.1	0.8	i	92.7	14.1	.
CCOc1ccc(N2Cc3ccccc3C2)cc1	125.1	0.9	+	.	11.1	94.2
O=C(c1ccco1)[C@@H]1[C@@H]2C(=O)N(c3ccc(Br)cc3)C(=O)[C@@H]2C2c3ccccc3C=CN21 (some centres not stated)	64.3	0.9	+	91.9	11.5	91.2
N#CCCN(CCC#N)S(=O)(=O)c1ccc2ccccc2c1	.	.	i	.	.	.
Cc1ccc(-c2nc3cccnc3o2)cc1NC(=O)COc1ccc(Cl)cc1C	46.6	0.8	+	57.6	5.6	80.7
Cc1ccc(Cl)cc1N1CCN(C(c2ccc(C#N)cc2)c2nnnn2C2CCCC2)CC1 (configuration not stated)	84.8	0.9	+	97.3	7.2	68.0
CCOC(=O)c1c(NC(=O)CSc2nnc(-c3cccnc3)o2)sc(C)c1C	105.1	0.9	i	85.1	8.4	.
COc1ccc(Cn2nnnc2C(C(C)C)N(Cc2ccco2)Cc2cccs2)cc1 (configuration not stated)	84.0	1	+	.	0.5	108.2
Cc1cc(C)n(-c2ccc(C(=O)OCC(=O)NCc3ccco3)cc2)n1	135.3	0.9	i	.	12.6	.
CCc1nc(SCC(=O)Nc2ccc3c(c2)OCCO3)c2oc3ccccc3c2n1	102.0	0.9	+	89.3	-9.8	?
CC(C)(C)OC(=O)C1C(=O)CC(C)(O)C(C(=O)OC(C)(C)C)C1c1ccc(F)cc1 (configuration not stated)	.	.	i	.	.	.
C=CCn1c(SCCCCCC)nc(O)cc1=O	110.4	.	+	94.0	.	83.3
Cc1ccc(-c2nc3ncccc3o2)cc1NC(=O)Cc1ccc(Cl)cc1	100.9	0.9	i	99.8	1.1	.
COc1cc(NC(=O)c2cc3ccccc3o2)c(OC)cc1Br	65.2	0.9	+	.	-5.5	134.2
COc1cc(NC(=O)c2cc3ccccc3o2)c(OC)cc1Cl	64.2	0.9	i	77.8	5.7	.
Cc1ccc(-n2ncc3c(=O)n(CC(=O)Nc4cccc(Cl)c4)cnc32)cc1C	86.0	1.1	+	88.8	-3.5	79.1
O=C(O)c1c(-c2ccccc2)c2oc3ccccc3c2[nH]c1=O	69.2	0.9	+	84.1	1.6	115.4
Cc1ccc2cc(CN(Cc3ccc(F)cc3)Cc3nnnn3C3CCCC3)c(=O)[nH]c2c1	86.5	0.9	+	.	8.2	86.0
CCCCCCNC(=O)C(C#N)c1nc2ccccc2nc1N1CCCC1 (configuration not stated)	105.2	0.8	+	72.4	-9.8	70.4
CCN1CCN(C(=O)c2cn(CCOC)c(=O)c3c2c2ccccc2n3C)CC1	77.0	0.9	i	70.3	0.6	.
CCCCOc1ccccc1NC(=O)Cn1c(-c2nonc2N)nc2ccccc21	86.7	0.9	+	73.6	5.1	82.8
CC1CCc2nc(NC(=O)c3ccc(S(=O)(=O)N4CCOCC4)cc3)sc2C1 (configuration not stated)	.	.	i	.	.	.
C(=Cc1ncccn1)c1ccccc1	.	.	i	.	.	.
CCOC(=O)Cn1cc(C(=O)c2cccs2)c2ccccc21	84.9	0.9	i	98.3	4.1	.
COc1ccccc1N1CCN(c2nc3ccccc3nc2C(C#N)C(=O)OC(C)C)CC1 (configuration not stated)	105.5	0.7	+	97.7	-18.9	117.2
COc1cc2c(cc1OC)-c1cc(N3CCCCCC3)nc(=O)n1CC2	92.5	1	+	98.7	5.4	141.9
